An excerpt weighted towards active compounds, which were near 19% of everything screened.
TDP1 cell noCPT: qHTS for Inhibitors of human tyrosyl-DNA phosphodiesterase 1 (TDP1): qHTS in cells in absence of CPT; Potency, µM (highest dose often 46.2 µM), most hits filed as inhibitors; hit rate 15% among 420,000; DT40 Tdp1-/- hTDP1 cells, no CPT, ATP luminescence, 48 h; note: nearly all actives have a fitted effect of over 55% in size
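DT40 Tdp1-/-;hTDP1 cells, no CPT (DMSO vehicle only), 400 cells/well; compounds pin-transferred; ≥48 hr, 37 °C; CellTiter-Glo 30 min RT dark, luminescence read.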
IL-1B inflam inh: qHTS for Inhibitors of Inflammasome Signaling: IL-1-beta AlphaLISA Primary Screen. activity change, % at 57.5 µM. THP-1 LPS/ATP IL-1B secretion, AlphaLISA, 16 h; hits give low values. hit rate 4.7% among 360,000; in the data active = activity change below about -50%; inconclusive = mostly about -30% to -49%
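THP-1 cells pretreated 1 hr with compounds (up to 57.5 uM final), then stimulated with LPS (250 ng/mL final) plus ATP (1.25 mM final); secreted IL-1B measured by AlphaLISA after 16 hr, decreased signal indicating inhibition.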
DT40 TDP1 CPT: qHTS for Inhibitors of human tyrosyl-DNA phosphodiesterase 1 (TDP1): qHTS in cells in presence of CPT; hit rate 12% among 420,000; Potency, µM (titrated, usually from 46.2 µM), usual class: inhibitors; chicken DT40 Tdp1-/-;hTDP1 cells + 20 nM CPT, ATP luminescence, 48 h; note: nearly all actives have a fitted effect of over 55% in size
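Chicken DT40 Tdp1-/- cells stably complemented with human TDP1 were seeded at 400 cells/well in medium containing 20 nM camptothecin, exposed to pin-transferred compounds, and grown at 37 °C for at least 48 hr. Viability was read as ATP luminescence.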
HT1080-NT tox: qHTS for induction of synthetic lethality in tumor cells producing 2HG: qHTS for the HT-1080-NT fibrosarcoma cell line | HT-1080-NT fibrosarcoma viability, CellTiter-Glo ATP luminescence, 48 h | Potency, µM (series often up to 46.1 µM), usual class: cytotoxic | hit rate 1.6% among 360,000;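 note: NT is the 2HG producing partner of a matched IDH1 knockdown line; nearly all actives have a fitted effect of over 55% in size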
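Toxicity toward the 2HG-producing NT line was scored as %Activity, normalised to DMSO and no-cell wells, from CellTiter-Glo luminescence after 48 hours' treatment.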
HT1080 IDH1KD tx: qHTS for induction of synthetic lethality in tumor cells producing 2HG: qHTS for the HT-1080-IDH1KD cell line. AID 686971, 2013. HT-1080 IDH1 knockdown viability, ATP luminescence, 48 h. hit rate 2% among 360,000. Potency, µM (titrated, usually from 46.1 µM), hits mostly cytotoxic
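Luminescent ATP read-out (CellTiter-Glo, 10 min at room temperature) after 48 h compound exposure at 37 °C gave viability of IDH1-knockdown HT-1080 cells. Activity was normalised to DMSO and cell-free wells, then fitted as concentration-response curves.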
Hits are given with their value; 0 = inactive; ? = inconclusive; - = not tested or not shown; [ ] = remark or other dose. Unless noted, calls come from the whole dose curve; as a rule, active = well fitted curve in the direction sought with a large enough effect; inconclusive = small, poorly fitted or top-dose-only effect, or another doubt; inactive = no such curve, though single readings can be large; an effect the other way counts as inactive or inconclusive.

SMILES	TDP1 cell noCPT	IL-1B inflam inh	DT40 TDP1 CPT	HT1080-NT tox	HT1080 IDH1KD tx
O=C(Cc1cccc2ccccc12)NCC(=O)N1CCN(Cc2cccc(C(F)(F)F)c2)CC1	10.3µM	0	10.3µM	0	0
O=c1c2ccccc2nc(-c2ccccc2)n1CCN1CCOCC1	0	0	0	0	0
CCCCCCCCCCCCCCCCn1cc[n+](C)c1	0.46µM	-96	0.46µM	16µM	21µM
CCOC(=O)N1CCN(C(=O)COC(=O)Cc2ccc(Cl)cc2)CC1	0	0	0	0	?
CCOC(=O)c1c(C)[nH]c(C(=O)COC(=O)c2ccc([N+](=O)[O-])o2)c1C	25.9µM	0	16.4µM	0	0
COc1cccc(Nc2nc(N)nc(-c3oc4ccccc4c3C)n2)c1	8.2µM	-71	6.5µM	10µM	7.9µM
CCn1c(=O)c(=O)n(CC)c2cc(N3CCCCC3)c(NC(=O)c3cccc(OC)c3)cc21	0	-	0	-	-
NC(CO)c1csc(NC(=O)Nc2cccc(Cl)c2)n1 (configuration not stated)	0	0	0	0	0
COc1ccc(CC(=O)Nc2nc3ccc(F)cc3s2)cc1S(=O)(=O)N1CCOCC1	?	-59	?	0	?
O=C1c2ccccc2C(=O)N1c1nc(-c2ccc(F)cc2)cs1	?	-	0	-	-
CCOC(=O)c1c(NC(=O)CN2CCCCC2)sc(CN(C)C)c1-c1ccccc1	?	-59.8	?	0	0
Cc1ccc(Cl)cc1Nc1nn2c(=O)c3ccc(C(=O)NCc4ccc(F)cc4)cc3nc2s1	4.6µM	-	2.1µM	-	-
O=C(c1cc(-c2ccc(O)cc2)on1)N1CCCC1	0	0	0	0	0
CCc1ccccc1Nc1nn2c(=O)c3ccc(C(=O)NCCc4ccccc4)cc3nc2s1	23µM	-	10µM	-	-
CCN(CC)c1ccc2cc(-c3nc(-c4ccc(Cl)cc4Cl)cs3)c(=O)oc2c1	0	-	0	-	-
Cc1csc2nc3cc(C(N)=O)ccc3c(=O)n12	0	0	0	0	0
CCC1CCCCN1C(=O)CCCc1ccccc1 (configuration not stated)	0	?	?	0	0
O=C1c2ccccc2S(=O)N1c1cccc(F)c1 (configuration not stated)	0	0	0	0	0
CC(C)(C)C(=O)Nc1ccc2nc(SCC(=O)N3CCOCC3)sc2c1	?	-	0	-	-
CN1CCN(c2nc(Nc3ccccc3)nc(N)c2[N+](=O)[O-])CC1	?	0	0	0	0
O=C1C(=C2CCc3ccccc32)Cc2ccccc21	?	0	?	0	0
CCOc1ccc(-n2nc(CO)c(C(=O)NCc3ccc(Cl)cc3)n2)cc1	0	-	0	-	-
COc1ccc(N2CCN(C(=O)CSc3nc(-c4ccccc4)no3)CC2)cc1	0	-	0	-	-
O=C(NCc1ccco1)C1CC(c2ccc(C(F)(F)F)cc2)=NO1 (configuration not stated)	12µM	0	13µM	?	?
Cc1ccc(C(C)(C)NC(=O)C2CCC(=O)N(CC3CCCCC3)C2)cc1 (configuration not stated)	0	0	?	0	0
SMILES	TDP1 cell noCPT	IL-1B inflam inh	DT40 TDP1 CPT	HT1080-NT tox	HT1080 IDH1KD tx
COc1ccc(-n2nnnc2-c2cccc(OC)c2)cc1	0.581µM	0	0.82µM	?	1.64µM
COc1cc2[nH]c(=S)nc(NCCc3ccc(S(N)(=O)=O)cc3)c2cc1OC	0	0	0	0	0
CN(C)NC(=S)Nc1ccc(S(=O)(=O)N2CCCCC2)cc1	?	0	0	0	0
COc1cc(C(=O)OCC(=O)N2CCC(Cc3ccccc3)CC2)cc(OC)c1OC	16.4µM	0	?	0	0
Cc1cc(C(=O)CSc2nnc(-c3cccnc3)n2-c2ccccc2F)c(C)n1CC1CCCO1 (configuration not stated)	23.1µM	0	0	0	0
COc1ccc(NC(=S)N2CCN(C/C=C/c3ccccc3)CC2)cc1	?	0	0	0	0
COc1ccccc1NC(=O)C1CCCN(c2nc(C)cc(C)n2)C1 (configuration not stated)	0	0	0	0	0
O=C(NCCC1=CCCCC1)c1ccc2c(c1)sc1nc(-c3ccc(F)cc3)cn12	?	-	0	-	-
CN1CCN(c2ccc(-c3cccc(NC(=O)COc4ccccc4)c3)nn2)CC1	21µM	0	?	0	0
COc1cccc(NC(=O)C2CCN(S(=O)(=O)c3c(C)noc3C)CC2)c1	0	-	0	-	-
Cn1c(=O)[nH]c(=O)c2c1nc(N1CCCCCC1)n2CCSc1nc2ccccc2o1	0	0	0	0	0
Cc1cc(N2CCN(c3ccccc3)CC2)nc(-c2ccccc2)n1	10µM	0	23µM	0	0
COc1ccccc1Cc1c(-c2ccco2)nc2ccc(Cl)cn12	23.1µM	0	16.4µM	?	?
FC(F)(F)c1ccccc1Cc1c(-c2cccc(Cl)c2)nc2c3ccccc3ccn12	20.6µM	0	?	0	0
O=C(CSC1=Nc2ccccc2C2=NC(Cc3ccccc3)C(=O)N12)Nc1ccccc1C(F)(F)F (configuration not stated)	26µM	-	?	-	-
CCCN1C(C(=O)c2ccccc2)=C(OC(=O)C(C)(C)C)c2ccccc2S1(=O)=O	5.2µM	-	4.1µM	-	-
COC(=O)Cc1ccc(NC(C)=O)cc1	0	0	0	0	0
COc1cc(C(=O)Oc2cccc(/C=N/NC(=O)c3cc(C)[nH]n3)c2)cc(OC)c1OC	21µM	0	?	0	0
CCOc1ccc(C2c3c(oc4cc(C)c(C)cc4c3=O)C(=O)N2c2ccccn2)cc1 (configuration not stated)	0	-	0	-	-
COc1ccc(C2=Nc3ccccc3N(C(=O)c3ccc4ncccc4c3)C2C(=O)NC(C)(C)C)cc1 (configuration not stated)	23µM	0	13µM	0	?
Cc1ccc2nc(C3CCCCC3)c(Cc3ccccc3)n2c1	16µM	0	15µM	?	?
O=C(Nc1nonc1NC(=O)c1cccs1)c1cccs1	23µM	0	26µM	0	0
O=S(=O)(NCCSc1ccccc1)c1ccc(F)cc1	18µM	0	?	0	?
CC1CCCN(C(=O)c2ccc3c(=O)n4nc(Nc5ccccc5)sc4nc3c2)C1 (configuration not stated)	?	0	0	0	0
Nc1ccccc1-n1nc2ccc3ccccc3c2n1	0	0	?	0	0
CCc1ccccc1NC(=O)CN(C)C(=O)Cn1ncc(Cl)c(Cl)c1=O	6.51µM	-107.7	5.8µM	?	?
C/C(=N\NC(=S)NCc1ccccc1)c1ccc(Br)cc1	?	0	?	0	0
COc1cc(-c2cc3nc(NCCOc4ccccc4)ccn3n2)cc(OC)c1OC	2.3µM	0	2.6µM	21µM	9.2µM
